Most compounds without a hit are left out; they make up all but 2.4% or so of the library.
TDP1 inh: inhibitors of human tyrosyl-DNA phosphodiesterase TDP1 | Q9NUW8 | recombinant TDP1, AlphaScreen DNA substrate cleavage | Potency, µM (top dose mostly 130 µM), inactives show at the highest dose activity change, negative = inhibition, usual class: inhibitors | 350,000 compounds, 0.28% hits; further: on the % scale 0 is the no-effect control and ±100 the full control effect; nearly all actives have a fitted effect of over 40% in size
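Compounds were preincubated with Tdp1 (1 nM final) for 15 min at room temperature before substrate (15 nM final) started a 5 min reaction; beads (10 ug/ml final) were then added for 10 min before AlphaScreen detection.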
POLK inh: DNA polymerase kappa (human) inhibition; Q9UBT6; purified Pol kappa, fluorescent DNA synthesis assay, 10 min; Potency, µM (series often up to 107 µM), for the others: top-dose activity, negative = inhibition, most hits filed as inhibitors; 400,000 compounds, 0.53% hits; further: on the % scale 0 is the no-effect control and ±100 the full control effect
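Kinetic fluorescence readout at 0 and 10 min followed reaction start with substrate at 50 nM final. Beforehand, enzyme (10 nM Pol kappa) stood 15 min with compound at room temperature; buffer-only wells were negative controls.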
FEN1 inh-1: inhibitors of human flap endonuclease 1 | AID 588795 | Recombinant FEN1 flap cleavage, fluorescence, 15 min | P39748 | Potency, µM (series often up to 114 µM), for inactives: at the highest dose activity change, negative = inhibition, actives largely listed as inhibitors | 390,000 compounds, 0.35% hits; further: on the % scale 0 is the no-effect control and ±100 the full control effect; nearly all actives have a fitted effect of over 65% in size
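Compounds are tested as a concentration series against 10 nM FEN1; after a 15 min room-temperature preincubation, 50 nM substrate starts cleavage, with plate reads at 0 and 15 min. Normalized responses are fitted by a Hill equation.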
Pol eta inh: inhibitors of human DNA polymerase eta | recombinant Pol eta, fluorescent DNA replication assay | Potency, µM (top dose mostly 114 µM), inactives show at the top dose activity change, negative = inhibition, actives largely listed as inhibitors | 390,000 compounds, 1.2% hits | Q9Y253; further: on the % scale 0 is the no-effect control and ±100 the full control effect
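Fluorescent replication assay: 50 nM final substrate added after a 15 min room-temperature compound preincubation with 10 nM enzyme. Signal taken at 0 min and again at 10 min.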
Pol beta inh: inhibitors of human DNA polymerase beta | P06746 | Pol beta primer extension/strand displacement, fluorescence kinetic | Potency, µM (top dose mostly 114 µM), for inactives: at the highest dose activity change, negative = inhibition, actives largely listed as inhibitors | 340,000 compounds, 1.3% hits; further: on the % scale 0 is the no-effect control and ±100 the full control effect
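Enzyme-only controls used 10 nM Pol beta; buffer lacking enzyme served as negative control. Compound preincubated 15 min, then 50 nM substrate added; 0 and 10 min reads at room temperature.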
POLI inh: blocks human DNA polymerase iota activity | 390,000 compounds, 1% hits | AID 588590 | Potency, µM (top dose mostly 115 µM), for the others: top-dose activity, negative = inhibition, hits mostly inhibitors | Pol iota fluorescent replication assay, 10 min
Target sequence (Q9UNA4 whole entry, looked up): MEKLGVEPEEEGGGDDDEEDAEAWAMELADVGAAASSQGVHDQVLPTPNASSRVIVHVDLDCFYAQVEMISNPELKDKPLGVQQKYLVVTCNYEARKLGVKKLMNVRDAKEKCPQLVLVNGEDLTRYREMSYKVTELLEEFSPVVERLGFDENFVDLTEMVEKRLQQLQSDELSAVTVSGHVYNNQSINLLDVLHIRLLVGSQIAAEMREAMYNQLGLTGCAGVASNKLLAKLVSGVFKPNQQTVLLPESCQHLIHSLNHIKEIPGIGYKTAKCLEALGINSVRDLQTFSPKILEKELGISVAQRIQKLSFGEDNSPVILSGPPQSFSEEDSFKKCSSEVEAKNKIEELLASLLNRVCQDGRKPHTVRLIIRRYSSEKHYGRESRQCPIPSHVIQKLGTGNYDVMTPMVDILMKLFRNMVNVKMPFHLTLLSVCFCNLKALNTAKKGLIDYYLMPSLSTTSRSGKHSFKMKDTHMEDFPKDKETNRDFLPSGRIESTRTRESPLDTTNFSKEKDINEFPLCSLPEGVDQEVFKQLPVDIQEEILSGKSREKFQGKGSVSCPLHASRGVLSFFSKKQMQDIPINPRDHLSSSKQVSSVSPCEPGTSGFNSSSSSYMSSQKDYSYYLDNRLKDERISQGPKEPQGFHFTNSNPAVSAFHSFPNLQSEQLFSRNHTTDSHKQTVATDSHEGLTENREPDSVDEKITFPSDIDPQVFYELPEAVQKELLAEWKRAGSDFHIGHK
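Fluorescent replication assay read twice, at 0 min and 10 min after adding 50 nM (final) substrate. Enzyme (10 nM) and compounds were first incubated 15 min at room temperature; enzyme-free buffer wells were negative controls.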
FEN1 inh-2: FEN1 inhibition, cherry-pick retest. shares compounds with FEN1 inh-1. FEN1 flap cleavage, TAMRA/BHQ2 fluorogenic DNA substrate. Potency, µM, hits mostly inhibitors. 880 compounds, 79% hits. AID 720498; further: nearly all actives have a fitted effect of over 60% in size
Starred values were filed as active, the others as inactive; ? = inconclusive; · = no result shown; [ ] = remark or other dose. The call rests on the fitted dose curve; in most records, active means well fitted curve in the direction sought with a large enough effect; inconclusive means small, poorly fitted or top-dose-only effect, or another doubt; inactive means no such curve, though single readings can be large; an effect the other way counts as inactive or inconclusive. Potency means the concentration at half of the fitted maximal effect.

SMILES	TDP1 inh	POLK inh	FEN1 inh-1	Pol eta inh	Pol beta inh	POLI inh	FEN1 inh-2
Cc1c(Cl)cccc1NC(=O)Nc1c[nH]c(=O)[nH]c1=O	0%	12%	-2%	-1%	10%	-4%	·
CS(=O)(=O)c1ccc2nc(NC(=O)Nc3ccccc3F)sc2c1	·	12%	-1%	-1%	49%	-10%	·
CCN(CC)CCn1c2ccccc2c2cnc(N)c(C#N)c21	-5%	?	?	?	14µM*	?	21*
O=C(COC(=O)c1ccc([N+](=O)[O-])o1)NCc1ccc(F)cc1	0%	-25%	?	89µM*	·	?	13*
CN(C)C=Nc1ccc2nc3c(cc2c1)[nH]c1ccccc13	·	-3%	?	?	?	-19%	30*
Cc1cc(C)c2c(N)c3ccccc3nc2n1	-4%	-31%	45µM*	-15%	25µM*	14µM*	38*
CCOC(=O)C1CCNC(=O)C1=O (stereo not given)	·	-12%	20µM*	?	·	31%	21*
Cc1ccc2cc(/C=N/NC(=O)c3ccc(F)cc3)c(Cl)nc2c1	6%	-4%	-2%	-2%	0%	82%	·
NC(=O)c1ccccc1NC(=O)/C=C/c1ccc(Cl)cc1	3%	-9%	0%	-3%	-1%	7%[58.9 µM]	·
Cc1cccc(N/N=C/c2ccc(O)c(O)c2O)c1	10%	?	25µM*	?	10µM*	?	?
C/C(=N\Nc1nc2ccccc2c(=O)n1O)c1ccco1	·	-23%	?	?	?	18µM*	30*
CCN1C(=O)c2cccc3c(Cl)ccc(c23)C1=O	-3%	5%	-1%	3%	12%	109%	·
O=C1N/C(=C/c2cccn2-c2ccc(F)cc2)C(=O)N1Cc1ccccc1F	3%	-30%	-3%	2%	1%	137%	·
CCN1/C(=C/c2ccc3cc(C)ccc3[n+]2CC)Sc2cc(C)ccc21	2%	-18%	?	?	?	?	7.6*
COc1cccc(N2CC(NC(=O)c3ccc(S(=O)(=O)N4CCOCC4)cc3)CC2=O)c1 (stereo not given)	3%	7%[60.1 µM]	8%	-15%	-4%	15%	·
CN(Cc1cccs1)c1ncnc2ccc(-c3ccc4cn(C)nc4c3)cc12	·	·	·	·	·	·	67*
Cc1c2cnccc2c(C)c2c1oc1ccccc12	·	-4%	35µM*	?	·	-11%	38*
O=C(O)c1cc(-c2ccc(C(F)(F)F)cc2)nc2n[nH]c(-c3ccccc3)c12	-1%	-13%	12%	-11%	?	?	·
COc1cc(-c2coc3cc(OC)c(OC)c(OC)c3c2=O)cc(OC)c1OC	11%[56.1 µM]	?	·	·	·	·	·
O=C(Cc1cnn(-c2ccccc2)c1)c1ccc(O)c(O)c1O	-1%	2.5µM*	25µM*	?	?	?	34*
COc1ccc(N2CCn3c2nc2c3c(=O)n(CCc3ccccc3)c(=O)n2C)cc1	-1%	·	·	·	-10%	·	·
O=c1c2ccccc2nc2sc(Nc3ccc4c(c3)CNC4)nn12	·	·	·	·	·	·	38*
COc1cc(-c2nnc(COC(=O)c3ccc([N+](=O)[O-])o3)o2)cc(OC)c1OC	·	·	·	79µM*	·	·	8.5*
Cc1ccccc1Nc1nc(N)nc(COC(=O)c2ccc([N+](=O)[O-])o2)n1	2%	-23%	?	89µM*	·	?	21*
O=C(N/N=C/c1ccc(-c2ccccc2[N+](=O)[O-])o1)c1cncc(Br)c1	8%	-18%	-13%	-16%	31%	58%	·
SMILES	TDP1 inh	POLK inh	FEN1 inh-1	Pol eta inh	Pol beta inh	POLI inh	FEN1 inh-2
CCc1ccc(C(=O)c2cn(CC(=O)Nc3ccc(F)cc3)c3cc4c(cc3c2=O)OCO4)cc1	-4%	0%	-4%	-6%	22%	43%	·
c1ccc(CNc2c3ccccc3nc3ccccc23)cc1	·	-27%	?	?	?	?	11*
CN(C)CCCNc1ncnc2ccc(-c3ccc4c(c3)OCO4)cc12	·	·	·	·	·	·	30*
N#Cc1c(-c2cccnc2)c2c([nH]c1=S)CCCC2	-1%	2%	5%	-7%	35%	?	·
O=C1CSC(=S)N1c1cccnc1	5%	-15%	-13%	2%	7%	?	·
COc1ccc(NC(=O)COc2ccc(/C=C/c3cc[n+](C)cc3)cc2OC)cc1	·	-17%	-21%	-10%	?	?	·
CCSC1=N/C(=C\c2ccc(-c3ccccc3[N+](=O)[O-])o2)C(=O)S1	9%	1%	-3%	-5%	-16%	6%	·
Nc1cc(=O)nc(SCC(=O)Nc2ccc(F)cc2)n1-c1ccc(Cl)cc1	5%	0%	-4%	-16%	11%	6%	·
CC1CCCCC1NC(=O)CSc1nnc(C(F)(F)F)n1C (stereo not given)	·	·	·	0%	·	·	·
CN(C)CCOC(=O)c1ccc2[nH]c3c(c2c1)CSCC3	·	-6%	50µM*	-18%	15%	115%	85*
CCCn1cc(S(=O)(=O)c2ccccc2)c(=O)c2cc(F)c(N3CCCC(C)C3)cc21 (stereo not given)	2%	-8%	-9%	-4%	2%	1%	·
CC(=O)Nc1cccc(NC(=O)CSc2nc(C3CC3)nc3ccccc23)c1	·	-4%	5%	-17%	?	28%	·
Cc1cc(N/N=C/c2ccc(O)cc2)c2cccc(C)c2n1	4%	-24%	?	?	25µM*	-24%	38*
CNC(=O)C1CCC(Cn2c(=O)c3sccc3n(CC(=O)Nc3ccccc3)c2=O)CC1 (stereo not given)	6%	3%	-1%	-5%	11%	20%	·
CCCN(CCC)CCCNC(=O)c1cc2c(-c3ccc(OC)c(OC)c3)nn(C)c2s1	-5%	?	28µM*	?	40µM*	?	27*
CC(=O)Nc1ccc(S(=O)(=O)Nn2cnnc2)cc1	-2%	7%	4%	-18%	19%	16%	·
Cn1cc(/C=C/c2ccc3ccccc3n2)c2ccccc21	·	2%	?	·	·	2%	·
COc1cccc(-c2nc(NCCN3CCOCC3)c3ccccc3n2)c1O	-6%	-17%	40µM*	?	?	?	?

High-throughput results as filed in PubChem BioAssay.
